# Laboratory results from PubChem BioAssay (NCATS).
# Calls of active or inactive are those of the source. The call rests on the fitted dose curve; in most records, active means well fitted curve in the direction sought with a large enough effect; inconclusive means small, poorly fitted or top-dose-only effect, or another doubt; inactive means no such curve, though single readings can be large or run the other way.
# Target: Methanococcus maripaludis chaperonin (MmCpn) (UniProt Q6LX38)
# Assay: High-Throughput Screening for Modulators of Cytosolic Chaperonin Activity: MmCpn Primary Screen (AID 488978)
# Details: Purified MmCpn ATPase activity, ADP HTRF detection, 10 min; series mostly up to 76.9 µM
# Outline: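 HTRF readout (320 nm excitation, 590/665 nm emission) of ADP generated by 50 nM MmCpn hydrolysing 30 uM ATP during 10 min at 37C; compound preincubated 5 min RT.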
# Methanococcus maripaludis chaperonin (MmCpn), sequence (Q6LX38 1-543): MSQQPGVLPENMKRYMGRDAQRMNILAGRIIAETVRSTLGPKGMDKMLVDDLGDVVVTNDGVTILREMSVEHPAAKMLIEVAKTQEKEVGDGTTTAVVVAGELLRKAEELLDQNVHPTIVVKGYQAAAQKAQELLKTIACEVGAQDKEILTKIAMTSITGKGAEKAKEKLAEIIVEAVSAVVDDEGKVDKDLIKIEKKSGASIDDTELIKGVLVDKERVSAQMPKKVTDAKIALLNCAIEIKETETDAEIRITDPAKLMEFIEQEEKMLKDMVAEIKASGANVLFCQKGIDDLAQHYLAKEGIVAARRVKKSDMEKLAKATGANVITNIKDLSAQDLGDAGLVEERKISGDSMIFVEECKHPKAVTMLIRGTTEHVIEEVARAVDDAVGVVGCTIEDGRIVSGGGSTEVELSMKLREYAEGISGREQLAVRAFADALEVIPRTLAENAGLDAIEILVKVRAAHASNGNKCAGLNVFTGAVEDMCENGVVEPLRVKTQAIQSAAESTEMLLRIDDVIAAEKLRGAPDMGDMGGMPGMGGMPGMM
row,Compound,outcome
1,CC(C)[N+](C)(CCOC(=O)C1c2ccccc2Oc2ccccc21)C(C)C,inactive
2,NC1=NCC2c3ccccc3Cc3ccccc3N12 (centres undefined),inactive
3,CCO/C([O-])=N/c1c[n+](N2CCOCC2)no1,inactive
4,CCN(CC)CCCN(c1ccccc1)C1Cc2ccccc2C1,inactive
5,CCCN(CCC)CCc1cccc2c1CC(=O)N2,inactive
6,C[C@@H](O)[C@H]1C(=O)N2C(C(=O)O)=C(SCCN=CN)C[C@H]12,inactive
7,CC(C)(Oc1ccc(CCNC(=O)c2ccc(Cl)cc2)cc1)C(=O)O,inactive
8,CN1C(=O)CC[C@H]1c1cccnc1,inactive
9,Cc1nc2ccccn2c(=O)c1CCN1CCC(C(=O)c2ccc(F)cc2)CC1,inactive
10,NC(=O)c1cn(Cc2c(F)cccc2F)nn1,inactive
11,CCCCCCCC/C=C\CCCCCCCC(=O)NCc1ccc(O)c(OC)c1,inactive
12,C[C@]12CC[C@@H]3c4ccc(O)cc4C[C@@H](CCCCCCCCCS(=O)CCCC(F)(F)C(F)(F)F)[C@H]3[C@@H]1CC[C@@H]2O (some centres undefined),inactive
13,CC(=O)[C@@]1(O)CC[C@H]2[C@@H]3CCC4=CC(=O)CC[C@]4(C)[C@H]3CC[C@@]21C,inactive
14,CCCCCN(CCCCC)C(=O)C(CCC(=O)O)NC(=O)c1ccc(Cl)c(Cl)c1 (centres undefined),inactive
15,COCCc1ccc(OCC(O)CNC(C)C)cc1 (centres undefined),inactive
16,c1ccc2c(c1)CCCC2C1=NCCN1 (centres undefined),inactive
17,Cc1cccc(C)c1NC(=O)C(C)N (centres undefined),inactive
18,OC(CCN1CCCCC1)(c1ccccc1)C1CCCCC1 (centres undefined),inactive
19,CCCN(CCC)C(=O)C(CCC(=O)O)NC(=O)c1ccccc1 (centres undefined),inactive
